FMDV inh: High Throughput Screening for Foot and Mouth Disease Virus Antivirals; 1.2% of 410,000 active; Potency, µM (top dose mostly 57.9 µM), inactives show top-dose activity change, negative = inhibition, actives largely listed as inhibitors; AID 1159524, 2015; FMDV antiviral cell-based qHTS; calls by dose curve; tested in HEK293T cells; also: read-out not given here; nearly all actives have a fitted effect of over 45% in size
MARV entry inh: qHTS for inhibitors of binding or entry into cells for Marburg Virus; AID 540276, 2011; Marburg virus pseudotyped entry inhibition, cell reporter; 1.8% of 300,000 active; Potency, µM (series often up to 37.8 µM), without a hit: top-dose activity change, negative = inhibition, usual class: inhibitors; calls by dose curve; tested in HEK293 cells
Lassa entry inh: qHTS for Inhibitors of binding or entry into cells for Lassa Virus | Lassa virus pseudotype entry inhibition, cell reporter | Potency, µM (doses to about 37.9 µM), for inactives: top-dose activity change, negative = inhibition, actives largely listed as inhibitors | 1.2% of 300,000 active; calls by dose curve; tested in HEK293 cells; also: nearly all actives have a fitted effect of over 50% in size
Sm TGR block: qHTS Assay for the Inhibitors of Schistosoma Mansoni Peroxiredoxins. Schistosoma mansoni thioredoxin glutathione reductase (TGR), Q962Y6. purified TGR, DTNB reduction, TNB absorbance 405 nm. Potency, µM (titrated, usually from 114 µM), without a hit: at the highest dose activity change, negative = inhibition, most hits filed as inhibitors. 3% of 360,000 active; active = well fitted inhibition curve with a large enough effect; inconclusive = small, poorly fitted or top-dose-only effect; inactive = no such curve, though single readings can be large or run the other way; also: nearly all actives have a fitted effect of over 60% in size
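TGR 20 nM + NADPH 100 uM (dispensed conc.), cpd preinc 15 min RT; start with NADPH (500 uM addition) then DTNB (15 mM addition). Kinetic TNB absorbance, 405 nm filter. Four-parameter Hill fit across titration.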
VACV mCherry inh: qHTS for Stage-Specific Inhibitors of Vaccinia Orthopoxvirus: mCherry Reporter Primary qHTS; AID 720579, 2013; Vaccinia virus mCherry reporter infection, fluorescence; 0.63% of 310,000 active; Potency, µM (highest dose often 36.5 µM), inactives show at the highest dose activity change, negative = inhibition, most hits filed as inhibitors; calls by dose curve; tested in A549 cells; also: nearly all actives have a fitted effect of over 35% in size
VACV Venus inh: qHTS for Stage-Specific Inhibitors of Vaccinia Orthopoxvirus: Venus Reporter Primary qHTS; Vaccinia virus Venus reporter expression, fluorescence; Potency, µM (series often up to 36.5 µM), for inactives: top-dose activity change, negative = inhibition, hits mostly inhibitors; 0.46% of 330,000 active; AID 720580, 2013; calls by dose curve; tested in A549 cells; also: nearly all actives have a fitted effect of over 30% in size
The depositor's hits bear a star; i = inactive; u = inconclusive; x = not tested or not shown; ! = not active in a repeat; [ ] = remark or other dose. Sampled rows, rich in hits. Any-hit rate of the full collection: about 5.4%. % is scaled to controls: 0 for no effect and ±100 for the full control effect; potency is read from the fitted curve at half-maximal effect.

SMILES | FMDV inh | MARV entry inh | Lassa entry inh | Sm TGR block | VACV mCherry inh | VACV Venus inh
COc1ccccc1NC(=O)CN1CCN(CC(=O)Nc2ccc(OCc3ccccc3)cc2)CC1 | u | u | 11µM* | -15% | x | u
OCCCNC(=S)Nc1ccc(Br)cc1Cl | 58% | -2% | 26% | 3.2µM* | -2% | -22%
CCOC(=O)c1cc([N+](=O)[O-])c([N+](=O)[O-])cc1NC(C)=O | u | u | -13% | 0.5µM* | -10% | -4%
O=C(CSc1nnc(-c2cccnc2)n1Cc1ccco1)Nc1nc(-c2ccc(F)cc2)cs1 | 20µM* | u | -7% | u | x | x
Cc1ccc(C(C)(O)CS(=O)(=O)Cc2ccccc2Cl)cc1 (configuration not stated) | -11% | x | x | 50µM* | x | x
CC12CCC3c4ccc(OC(=O)N(CCCl)CCCl)cc4CCC3C1CCC2O (configuration not stated) | -30% | u | 5.6µM* | x | -29% | u
COC(=O)C[C@H]1SC(=O)NC1=O | x | 0% | x | x | x | x
CC(C)(C)NC(=S)NCc1ccco1 | -11% | 14% | 4% | 25µM* | -21% | -1%
Cc1ccccc1CN1C(=O)c2ccccc2Sc2ccc(C(=O)NCCc3ccccc3)cc21 | -1% | x | u | 9% | -13% | -9%
COC1CC(OC2CCC3(C)C(CCC4C3CCC3(C)C(C5=CC(=O)OC5)C(OC(C)=O)CC43O)C2)OC(C)C1OC1OC(COC2OC(CO)C(O)C(O)C2O)C(O)C(O)C1O (configuration not stated) | x | x | x | 22% | x | x
COc1ccc(Cl)cc1NC(=O)CCN1C(=O)c2ccccc2Sc2ncccc21 | -12% | x | 2%[46.1 µM] | -5% | -8% | -12%
O=C1N(Cc2cccc(Cl)c2)C[C@@H]2C[C@@H](c3ccccn3)N3CCC[C@@]123 | -1% | x | x | 10µM* | x | x
Cn1c(COc2ccc(Br)cc2)nnc1SC1CCc2ccccc2C1=O (configuration not stated) | 32µM* | u | -20% | u | -21% | -7%
CN1/C(=C/c2cc[n+](C)c3ccccc23)C=Cc2ccccc21 | 14µM* | 4µM* | u | -31% | u | u
Cc1cc(CNC(=O)c2cnn(-c3ncc4c(n3)-c3ccccc3CC4)c2C2CC2)on1 | 25% | x | x | x | -20% | -9%
O=C(/C=C/c1cccs1)N1CCc2ccccc21 | -63% | 8.2µM* | u | -4% | -2% | -17%
C=CCNc1ncnc2c1[nH]c1ccc(Cl)cc12 | u | u | 10µM* | -20% | u | u
CCOC(=O)/C=C1\CN(CCC(C)C)S(=O)(=O)c2ccccc21 | 17% | x | x | 56µM* | i | -13%
COc1ccc(C(=O)NN2C(=O)C3C4C=CC(O4)C3C2=O)cc1 (configuration not stated) | 21% | -1% | 9% | 18µM* | x | -7%
CCOC(=O)[C@H]1[C@H]2COc3ccc(OC)cc3[C@@H]2N2C(=O)CN(Cc3ccco3)C(=O)[C@@]12C | -11% | x | x | u | i | -12%
O=C(O)c1ccc(NC2=C(N3CCOCC3)C(=O)c3ccccc3C2=O)cc1 | -22% | -9% | 1% | u | -9% | 6%
O=C(CN1CCN(Cc2ccc(Cl)cc2)C1=O)NCCCN1CCOCC1 | -24% | x | x | -19% | i | -6%
CCS(=O)(=O)Nc1ccc(C2=NN(C(=O)c3ccco3)C(c3cccc(F)c3)C2)cc1 (configuration not stated) | -4% | x | x | -9% | -29% | u
Cc1ccc(C)c(NC(=O)CSc2nncn3c2cc2sccc23)c1 | -12% | x | 0%[46.1 µM] | 4% | u | u
COc1ccc(N=Cc2nc(-c3ccccc3)oc2OC(=O)c2ccccc2)cc1 | 43% | -43% | u | -27% | x | x
SMILES | FMDV inh | MARV entry inh | Lassa entry inh | Sm TGR block | VACV mCherry inh | VACV Venus inh
Cc1ccc(NC(=O)c2sc3nc(CCl)[nH]c(=O)c3c2C)c(C)c1 | u | -28%[46.1 µM] | 11% | 20µM* | -2% | -5%
CC12CNCC(C)(CN(C(c3ccccc3)c3ccccc3)C1)C2 | u | u | 20µM* | 2% | x | -27%
COc1ccc2c(c1)NC(c1cc(Cl)cc(Cl)c1O)c1cccn1-2 (configuration not stated) | -5% | 3%[46.1 µM] | 11%[46.1 µM] | -23% | -20% | -7%
Cc1cccc(-c2nc(CS(=O)CC(=O)N3CCCCC3)c(C)o2)c1 (configuration not stated) | 0% | 0% | x | 35µM* | 1% | -2%
COc1ccc(NC(=O)COc2ccc(N(C)S(=O)(=O)c3ccc(Cl)cc3)cc2)cc1OC | 10µM* | u | u | -5% | u | -22%
COc1ccccc1CCNC(=O)C(=O)NCC(c1ccc2c(c1)OCO2)N1CCOCC1 (configuration not stated) | -23% | x | -5%[46.1 µM] | 8% | 3% | -5%
COc1nccnc1NS(=O)(=O)c1ccc(NC(=S)NC(=O)c2ccccc2F)cc1 | 52% | u | u | u | -12% | -12%
O=C(Nc1ccc(Cl)c(S(=O)(=O)N2CCOCC2)c1)c1ccc2c(c1)OCO2 | 32µM* | 10µM* | u | x | -16% | -26%
CN(C)c1cc[n+](CC(=O)Nc2ccc([N+](=O)[O-])cc2Cl)cc1 | -16% | -15% | -2% | -32% | u | -23%
CCCCCCCCCCCCCCCCOC[C@H](COP(=O)([O-])OCC[N+](C)(C)C)OC(C)=O | -4%[6.7 µM] | x | x | x | -10%[3.33 µM] | -8%[3.33 µM]
CC(=O)c1c(O)n(-c2cccc(Cl)c2)c(=O)[nH]c1=O (tested in a mixture with another compound) | -25% | 6% | 23% | u | -12% | -9%
COC(=O)c1ccc(CN2C[C@H](Sc3ccccn3)C[C@H]2C(=O)N(C)C)cc1 | 11% | x | x | x | -2% | 7%
CC(C)=CCC/C(C)=C/CO/N=C1\C[C@@H](O)[C@@H](O)[C@@H]2[C@@H]3C(=O)N(Cc4ccc5c(c4)OCO5)C(=O)[C@@H]3CC[C@H]12 | x | -44%[14.2 µM] | x | x | x | x
Cc1cc(N2CCN(C)CC2)nc2ccc(NC(=O)c3ccc(C(C)(C)C)cc3)cc12 | u | u | 5%[46.1 µM] | 2% | u | 14µM*
O=C(Cc1cccs1)NCc1ccco1 | 7% | 5% | 20% | -30% | -14% | -8%
